Source: PubChem BioAssay
Shiga toxin inh: Shiga toxin inhibition; inhibition, % at 38.7 µM; AID 2315; Vero cells, Shiga toxin protein synthesis inhibition reporter; hit rate 9.2% among 290,000; in the data active means inhibition mostly above about 28%, no sharp cut-off; inactive means mostly below about 43%; further: 0% is about no effect
Cycloheximide cs: affects cycloheximide protein synthesis inhibition readout, counter-screen. max response, %. hit rate 12% among 300,000. cell reporter, cycloheximide protein synthesis inhibition counterscreen; in the data active means max response mostly above about 13%, no sharp cut-off; inactive means mostly below about 14%; further: read at 38.3 µM for the half of the compounds with a filed dose; 0% is about no effect
Pf growth 48h: inhibits P. falciparum growth in the first generation, 48 h; P. falciparum luciferase growth in erythrocytes, 48 h; Potency, µM (top dose mostly 28.7 µM), for inactives: at the top dose activity change, negative = inhibition, actives largely listed as inhibitors; hit rate 5.9% among 310,000; AID 504832; further: potency means the concentration at half of the fitted maximal effect; on the % scale 0 is the no-effect control and ±100 the full control effect
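Parasite viability was followed by luminescence of a genomically integrated firefly luciferase. Cultures held 0.1% parasitemia at 2% hematocrit (final), incubated under 5% CO2 at 37 C.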
Pf growth 96h: P. falciparum growth inhibition at 96 hour, primary screen for plastid delayed-death inhibitors; P. falciparum luciferase reporter growth, 96 h; Potency, µM (titrated, usually from 28.7 µM), for inactives: at the highest dose activity change, negative = inhibition, hits mostly inhibitors; hit rate 6.9% among 320,000; further: potency means the concentration at half of the fitted maximal effect; on the % scale 0 is the no-effect control and ±100 the full control effect
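Luminescence readout: decreased luciferase signal marks inhibited growth of reporter-expressing P. falciparum in infected red cells (2% hematocrit, 0.05% parasitemia final), exposed to compound two generations (96 h, 37 C, 5% CO2).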
Starred values were filed as active, the others as inactive; ? = inconclusive; · = no result given; + = active, no number; ! = not active in a repeat. A selection: hits, their analogues and other compounds. The true share with any hit is near 21%. Unless noted, the call rests on the fitted dose curve; in most records, active means well fitted inhibition curve with a large enough effect; inconclusive means small, poorly fitted or top-dose-only effect, or another doubt; inactive means no such curve, though single readings can be large or run the other way.

SMILES	Shiga toxin inh	Cycloheximide cs	Pf growth 48h	Pf growth 96h
CC(=O)Nc1ccc(C2=NNC(=Nc3cccc(S(=O)(=O)N(C)C)c3)SC2)cc1	-8	-2	?	?
Cc1ccccc1OCc1nc(-c2ccc(Br)o2)no1	60	11	·	-2%
O=C(Nc1nccs1)c1cccc(NC(=O)C2CC2)c1	13	9	-15%	13µM*
Cc1ccc(C(=O)NC(=S)Nc2ccc(N3CCN(C(=O)c4ccco4)CC3)cc2)cc1	-11	11	?	5.2µM*
CC(C)C(=O)Nc1cccc(-c2cn3ccsc3n2)c1	15	15	45%	6%
NCC(c1ccccc1Cl)c1c[nH]c2ccccc12 (stereo unspecified)	-13	-1	9.3µM*	?
COc1ccc(-c2ccc(CNCc3ccccn3)o2)cc1Cl	9	13*	5%	?
NC(=O)C1(N2CCCCC2)CCN(Cc2ccc(F)cc2)CC1	-9	-3	·	3%
CCN(CC(=O)Nc1ccccc1OC)C(=O)c1ccc(N(C)S(=O)(=O)c2ccc(C)cc2)cc1	·	·	-2%	?
CCOc1ccc(S(=O)(=O)N2CCCC(C(=O)NCc3ccco3)C2)cc1 (stereo unspecified)	0	-1	-6%	6%
O=C(CCSc1ccc(Cl)cc1)NC12CC3CC(CC(C3)C1)C2	21	9	·	?
COc1cc(C)c(N(C(C)=O)c2ccccc2)c(C)c1	-7	-3	5.9µM*	·
CC(Oc1ccccc1)C(=O)N=C1SC2CS(=O)(=O)CC2N1Cc1ccccc1 (stereo unspecified)	-2	1	-16%	22%
COC(=O)C1=C(c2ccc(Cl)c(C(F)(F)F)c2)C[C@@H]2CC[C@H]1N2C(=O)N1CCCC1	·	·	12µM*	?
Cc1ccccc1NC1=NCC(c2ccc([N+](=O)[O-])cc2)S1 (stereo unspecified)	-7	8	?	-24%
CCCCCC1CC(=O)C=C(C)C1C(=O)OC (stereo unspecified)	-9	-1	-18%	-4%
Fc1ccc(CNc2ccccn2)cc1	26*	20*	9%	-16%
O=C(NC1CCCCC1)C(=S)NCCc1ccccc1	5	-3	7%	11%
COc1ccc(NC(=O)C2(S(=O)(=O)c3ccc(C)cc3)CC2)cc1OC	30	-2	20%	60%
CCOc1ccc(N(CC(=O)O)S(=O)(=O)c2cccnc2)cc1	-13	-9	·	15µM*
O=C(O)c1ccc(CSc2nc3ccccc3c(=O)n2-c2ccccc2)cc1	-11	-3	0%	?
Cc1cccc(/C=C/C(=O)c2ccc(NC3=NCCCS3)cc2)c1	24	26*	18%	34%
CC1CN(C(=O)CCNC(=O)c2ccc(Br)cc2)CC(C)O1 (stereo unspecified)	·	·	0%	0%
Cc1ccc(N2CC(NC(=O)N3CCN(C(=O)c4ccco4)CC3)CC2=O)cc1 (stereo unspecified)	·	·	8%	1%
Cc1c(C(=O)N/N=C/c2ccncc2)no[n+]1[O-]	-3	21*	9%	23%
SMILES	Shiga toxin inh	Cycloheximide cs	Pf growth 48h	Pf growth 96h
CC1CCCCN1C(=O)c1cc2nc(-c3ccccc3)cc(-c3ccccc3)n2n1 (stereo unspecified)	-1	-1	8.3µM*	?
O=C(CSc1nnc2ccc(-c3ccncc3)nn12)Nc1ccc(F)cc1	·	·	12µM*	?
CN(C)c1ccc(CNc2ncc(Br)cc2Br)cc1	66*	34*	44%	160%
Fc1cc(F)cc(NC(=S)Nc2ccccc2N2CCOCC2)c1	-14	-1	-13%	-5%
CCN(CC)c1ccc(/C=C/c2cccc[n+]2C)c(OC)c1	-5	-2	0.37µM*	50%
CCN(CC)C(=O)c1cccc(NC(=O)c2ccc3c(=O)n4c(nc3c2)CCC4)c1	·	·	?	0%
O=C(N/N=C(\Cc1ncc[nH]1)c1ccccc1)c1ccccc1	-6	-2	19%	?
CCCCC(=O)Nc1c2c(nn1-c1ccc(C)cc1)CS(=O)(=O)C2	-16	-7	-3%	?
CCOC(=O)c1cc(C)n(CCc2ccccc2)c1C	27	22*	?	84%
Cc1ccc(S(=O)(=O)N2CC(C(=O)O)Oc3ccccc32)cc1 (stereo unspecified)	10	-1	·	-11%
COc1cc(C(=O)NC(C)CCn2cccn2)ccc1OC1CCN(C(C)=O)CC1 (stereo unspecified)	31	1	-1%	?
Cc1sc2ncnc(Oc3ccc(-n4ccnc4)cc3)c2c1C	-2	-2	?	53%
Cc1cc(=O)[nH]c(N=N/C(=N/Nc2ccc(O)cc2)c2ccccc2)n1	100*	49*	?	·
COc1ccc(C2CC(c3cccs3)=NN2C(=O)COC(=O)c2cncc(Br)c2)cc1OC (stereo unspecified)	21	-3	?	?
CC(=O)Nc1ccc(SCC(CC(C)C)N2CCN(C)CCC2=O)cc1 (stereo unspecified)	6	2	·	·
COc1cccc(C2C3=C(N=c4s/c(=C\c5ccc(OCC(=O)O)cc5)c(=O)n42)c2ccccc2CC3)c1 (stereo unspecified)	30	8	?	?
O=C(/C=C/c1ccccc1)NCCOc1ccccc1	77*	39*	38%	24%
O=C(Nc1ccc2c(c1)OCCO2)c1ccc(Br)c(S(=O)(=O)N2CCOCC2)c1	52*	32*	2.3µM*	-20%
CC(CN1C(C)CCCC1C)OC(=O)c1ccccc1F (stereo unspecified)	-4	-2	32%	19%
Cc1cc(C)n(-c2nc(N(C)C)nc(N(C)C)n2)n1	13	-1	?	-6%
CC(=O)NC(CC(=O)NNC(=O)c1cccs1)c1ccccc1 (stereo unspecified)	·	·	19%	16%
Nc1cc(N2CCNCC2)c([N+](=O)[O-])cc1Cl	-7	-1	-3%	32%
CC1CCC(NC(=O)CNC(=O)c2cccs2)CC1 (stereo unspecified)	116*	45*	137%	187%
O=C(Nc1cccc(C(=O)O)c1)/C(=C\c1ccc2c(c1)OCO2)NC(=O)c1ccc(Br)o1	45*	16*	151%	-5%
Oc1cccc(-c2nc3ccc4ccccc4c3c3c2CCC3)c1	127*	59*	·	-11%
SMILES	Shiga toxin inh	Cycloheximide cs	Pf growth 48h	Pf growth 96h
COC(=O)c1c(NC(=O)CN2CCC3(O)CCCCC3C2c2ccccc2OC)sc(C)c1C (stereo unspecified)	-1	6	5.2µM*	?
OCCN(Cc1ccccc1)Cc1ccccc1O	-4	1	4.1µM*	?
O=C(CCN1CCC(c2ccccc2)C1)c1ccccc1 (stereo unspecified)	-13	5	?	-11%
Cc1cc(=O)[nH]c(N=N/C(=N/Nc2ccccc2C)c2ccccc2)n1	-14	8	-5%	·
O=C(O)c1ccc(Br)c(S(=O)(=O)N2CCCC2)c1	-11	5	-39%	13µM*
O=c1cc(C(F)(F)F)c2cc3c4c(c2o1)CCCN4CCC3	-13	-2	·	-28%
CC1CCC(NC(=O)C(NC(=O)c2ccccc2)C(C)C)CC1 (stereo unspecified)	39	10	36%	-9%
O=Cc1c(Cl)nc2ccccn12	-3	1	8%	28%
COc1ccc(S(=O)(=O)NCCN2CCOCC2)cc1Br	-10	-1	1%	10µM*
COc1cccc(CNCc2ccc(SC)cc2)c1OC	-3	-1	12%	55%
N#Cc1c(-c2ccccc2)nc2n1CCS2	26	1	10%	25%
Cc1cc2cc(CNC(=O)c3ccc(Br)o3)ccc2n1C	-6	-6	?	9.3µM*
